# Results reported in PubChem BioAssay AID1508600 (Functional Genomics Laboratory (NCATS/FGL), 2020).
# Hit rate of the full screen: of about 53,000 sequences, about 3,700 (7%) were called active. Shown is part of a subset that was picked to be rich in actives. A number with no mark means an inactive call.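 How the source made its calls: active means gene knockdowns whose robust z-score for IL-1 alpha signal is at least 2 or at most -2, so actives lie on both sides; inactive means the rest.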
# Experiment: Components of the Cytosolic LPS Sensing Pathway: Gene Identification via Genome-wide siRNA Screen
# Details: RAW264.7 macrophages, IL-1a HTRF, actives lie on both sides, screened at 100 nM (by protocol), cells primed 5 h with Pam3CSK4 first
# From the text: Non-canonical inflammasome activation by cytosolic LPS is a critical component of the host response to Gram-negative bacterial infection, however we lack a comprehensive understanding of the cellular processes that control this pathway. Here we describe a genome-wide siRNA screen to identify genes regulating the mouse macrophage IL-1 alpha response to cytosolic LPS.
# RAW264.7 cells were maintained in complete DMEM media, comprising DMEM with 4.5 g/L glucose, 10% FBS (Gemini Bio-Products, West Sacramento, CA), 2 mM Glutamine (Lonza) and 20 mM HEPES (Lonza), hereafter complete DMEM.
# The RNAi screen was conducted in 384-well format using the Ambion Silencer Mouse Genome siRNA Library (#4391425), which consists of three unique, nonoverlapping, nonpooled siRNAs for each of 17,000 gene targets. siRNA reagents ([…]) were stamped into 384-well white flat-bottom microplates (Corning, 3570) using a Velocity11 VPrep liquid handling system (Agilent) integrated into a BioCel robotic platform (Agilent) in columns 1-22, leaving columns 23-24 empty for negative (Ambion, Negative control #1) and positive (mouse Casp4) controls, respectively. The median value of each plate's negative control column was used to normalize sample wells, and the positive control was used to assess transfection efficiency and assay performance.
# Lipofectamine RNAiMAX Transfection Reagent ([…]; Invitrogen) was added in […] serum-free, antibiotic-free media to plate wells using a Thermo Scientific Matrix WellMate and Microplate Stacker. Plates were incubated for 45 min at room temperature to allow for the sufficient formation of siRNA-lipid complexes. Cells were seeded at a density of 1x10^4 cells per well in 20 microL media containing 20% (vol/vol) FBS without antibiotics. The final concentration of siRNA in each well was 100 nM. Cells were cultured for 48h at 37 degrees C in 5% CO2 before addition of […] of TLR ligand Pam3CSK4 for 5 hours. The medium was then removed, replaced with […] growth media and cell were transfected with […] of LipidA and TransIT-TKO (Mirus) for 24 hour. At the end of the LipidA treatment, […] of supernatant was transferred to a 384 Greiner Bio-one non-binding low volume plate and […] of IL-1a HTRF reagent (Cisbio, 62MIL1APEH) was added and incubated at room temperature overnight. The plates were read on an EnVision plate reader (PerkinElmer). Cell viability was measured by adding 20ul Cell Titer Glo to the original plate and running a luminescence read on the EnVision. The quantified IL-1a signal for each siRNA gene-targeted well was divided by the median of the negative control wells and multiplied by 100 to achieve a negative control normalized value for each well/siRNA. This normalized value was then used to generate a robust z-score by first taking the log of each value and then by subtracting the median and dividing by the […].
row,Sequence,z-score
1,GGAAUACAGAUUUUUCAGATT against Frmd6,-1.15
2,CGGAAGUAAAAAGAACUACTT against Olfr1321,3.01 (active)
3,GGUCAUCAGAAGAAUCAAGTT against Arr3,2.13 (active)
4,GGCUCUCUUUAGAACAGACTT against Rad17,0.479
5,GCUAUGCAAAUGGUGUCAATT against Fcnb,-0.147
6,GGUUUCUGGAAGAAACUGGTT against Polr1a,-0.927
7,GGACCUACAUAACAAGCUUTT against Thnsl2,1.83
8,GUCAAGAAUAUUAUGACCCTT against Vamp8,0.516
9,CCCAAGAUCUAAGAGUAUUTT against Rin3,-1.18
10,GGUGUGAUGCUUGAGUGUCTT against Skint3,2.08 (active)
11,GGACAGUUCGUGUUUGGUUTT against Wdfy2,0.0956
12,CCUAUUCUUAACACCCUUGTT against Tfr2,0.891
13,GGACCUGAAGGCUGAAAUUTT against Ing4,3.08 (active)
14,GGGACUCAACCUAUAUCUUTT against Gnpat,0.118
15,GGGAAUAGCAAACUUAUCUTT against Nfil3,-0.688
16,CGAUUAGUCUCUCAUUAUUTT against Ipo11,-1.12
17,GGCCAGACAAAUGAUGCCATT against Slc25a30,-3.04 (active)
18,CCAUCACGAGUGAAUUCGATT against Olfr945,-2.13 (active)
19,GCCGAGUUUACUUGUUUGATT against Exd1,0.554
20,GGCAGAGAGUCUACAUAUGTT against Bcar3,-0.272
21,CCGUUUAUUUAUCAGCUGGTT against Spsb4,-1.18
22,CCUUUUAGUGAAAAUAGCATT against A430010J10Rik,-0.924
23,GGAAAUGGUCCCUCUGUGUTT against Tspoap1,-2.99 (active)
24,GCAAUGGACUGACAUGUCATT against Csdc2,-0.339
25,GGACUGGUUCAUCCUUGUGTT against G6pc,0.922
26,CCUCUUCUUGUUUCAAGGGTT against Piezo2,0.062
27,CCAUUUAUGGGUUUUCUCUTT against Taar7b,0.12

row,Sequence,z-score
1,GGAAGAAUCGUUUAUGACATT against Ppp4r2,0.73
2,GCUAAACUCCACCAAGACATT against Grid2ip,0.338
3,CCGAGCAAAAUCUCAAAUUTT against Mdh1,1.89
4,GCCACUGAUGUAAGGCUCATT against Lurap1l,0.871
5,CCCAACUGACAUCUUCCUATT against Gzmb,2.86 (active)
6,GGGAACUUUAGCUUAAAUUTT against Lypd6,0.135
7,GGGAAGUGGGAUUCCUAAGTT against Fam220a,0.218
8,GGGAAAGGAUUUUUACAUUTT against Ctdsp1,1.83
9,GGAGGUGAACAGAUCUCACTT against Fubp1,0.391
10,GGCAGGAGAUGGUAACUGCTT against Phc2,1.08
11,GGCCAAACAAGACCCAUCUTT against Ppil2,-0.621
12,GGACCAGACGAACAGUGAUTT against Surf2,2.28 (active)
13,GGGCUGCUCACAAUUUAUATT against Tmem135,1.17
14,GCGCAGCACAGGUUUUGAATT against Klf10,-0.217
15,GCUUCGAUACCUUCAAACCTT against Stom,-3.7 (active)
16,GGCCAUGAAUCUUGUUGGGTT against Scg5,-0.684
17,GCGUGGACGAAUGGAAACATT against Mapk13,-0.942
18,GGUGAAGAGUGAUUUUAAUTT against Il10,1.03
19,CGACUUGAUUUCAAAACAUTT against Fbxl13,-0.981
20,GGAACAUCAUCAACCACUATT against Olfr911-ps1,-1.53
21,GGAAAAAAUCACAUUGACUTT against H2ac6,-0.835
22,CCUUCUAGAUGUCUUAAGATT against Zfp41,-0.244
23,CCCAGUACAGCCUUGUGGUTT against Med25,-2.02 (active)
24,GGCAGUUGAUUCCUUUAAATT against Baz1a,0.0425
25,GGUGAAGCUCACCAACAAUTT against Tbx20,0.301
26,GGGUUUUAGAAUGAAAUACTT against Emc6,2.35 (active)
27,GGAAGAUGAUUAUGAAGAUTT against Apc,-0.143
